Laboratory results reported in the OligoGym collection.

biological target: CHRNE; experiment: pooled miR-30 sensor sort-seq; sequence = guide strand; details: shRNA
Further: reference of the scale not given here.

Q: Which sensor-assay potency score (higher = more potent) does the source give for TTGTTTTCCAGCACAATCTCTG here?
A: The sensor-assay potency score (higher = more potent) was -0.404.

Q: How did the sensor-assay potency score (higher = more potent) turn out when TAGAAGAGCGGCTTCCGGCGGA was run?
A: Its sensor-assay potency score (higher = more potent) is 0.192.

Q: With TTCCAGCACAATCTCTGGCAGC as the sequence, how does the sensor-assay potency score (higher = more potent) read?
A: The sensor-assay potency score (higher = more potent) was -0.813.

Q: With TTGCTTTCTGTCAGTACTGTAG as the sequence, how does the sensor-assay potency score (higher = more potent) read?
A: Its sensor-assay potency score (higher = more potent) is -0.702.

Q: With ATGACGAAAATAAGGAACCTGC as the sequence, how does the sensor-assay potency score (higher = more potent) read?
A: Its sensor-assay potency score (higher = more potent) is -1.05.

Q: With TAGGTGACCTCCACTGCGCAGA as the sequence, how does the sensor-assay potency score (higher = more potent) read?
A: Its sensor-assay potency score (higher = more potent) is -0.727.

Q: How did the sensor-assay potency score (higher = more potent) turn out when TAGTGGTGAGAGTCTCCTCTTT was run?
A: Its sensor-assay potency score (higher = more potent) is -0.541.

Q: Which sensor-assay potency score (higher = more potent) does the source give for TGTGTCGATGTCGATCTTGTTG here?
A: Its sensor-assay potency score (higher = more potent) is -0.832.

Q: TTGCCGTCGTTGTCTACGGCAA was tested. Which sensor-assay potency score (higher = more potent) did it give?
A: The sensor-assay potency score (higher = more potent) was -1.16.

Q: With TTAATGACGTAGAAGAGCGGCT as the sequence, how does the sensor-assay potency score (higher = more potent) read?
A: The sensor-assay potency score (higher = more potent) was -0.711.

Q: TAATCCTGCCAATCGATTCCAA was tested. Which sensor-assay potency score (higher = more potent) did it give?
A: The sensor-assay potency score (higher = more potent) was -0.67.

Q: With TTGATGGTCTTGCCGTCGTTGT as the sequence, how does the sensor-assay potency score (higher = more potent) read?
A: The sensor-assay potency score (higher = more potent) was -1.26.

Q: Which sensor-assay potency score (higher = more potent) does the source give for TTCAGTATCAGCTCCTCCGCGC here?
A: The sensor-assay potency score (higher = more potent) was -0.412.

Q: TTTTCCAGCACAATCTCTGGCA was tested. Which sensor-assay potency score (higher = more potent) did it give?
A: The sensor-assay potency score (higher = more potent) was -0.449.

Q: TCTTGTTGATGGTCTTGCCGTC was tested. Which sensor-assay potency score (higher = more potent) did it give?
A: The sensor-assay potency score (higher = more potent) was 0.0404.

Q: TTCACGGCATCCACACAGCAGC was tested. Which sensor-assay potency score (higher = more potent) did it give?
A: Its sensor-assay potency score (higher = more potent) is -0.899.

Q: Which sensor-assay potency score (higher = more potent) does the source give for TAGATGACGTCAGTCTCCCCTG here?
A: Its sensor-assay potency score (higher = more potent) is -0.628.

biological target: CHST7; experiment: as above; details: shRNA

Q: For TTACTGGAAACTTCATCTCAAC, which sensor-assay potency score (higher = more potent) is on record?
A: Its sensor-assay potency score (higher = more potent) is -1.13.

Q: For TACAAGTAGAAAACGTCCGGGT, which sensor-assay potency score (higher = more potent) is on record?
A: Its sensor-assay potency score (higher = more potent) is 0.0569.

Q: For TAAATATCCACATTGCACTGTC, which sensor-assay potency score (higher = more potent) is on record?
A: The sensor-assay potency score (higher = more potent) was 0.728.

Q: With TTTTCGTCCAGACACCTGCTGG as the sequence, how does the sensor-assay potency score (higher = more potent) read?
A: The sensor-assay potency score (higher = more potent) was -1.07.

Q: With TTGGGAACCGAGGAGACTGGTT as the sequence, how does the sensor-assay potency score (higher = more potent) read?
A: Its sensor-assay potency score (higher = more potent) is -0.796.

Q: TTGGTAGCAAGTCAAGTCCCAG was tested. Which sensor-assay potency score (higher = more potent) did it give?
A: Its sensor-assay potency score (higher = more potent) is -1.13.

Q: With AACAGCAGCGCGAACTTGCAGT as the sequence, how does the sensor-assay potency score (higher = more potent) read?
A: The sensor-assay potency score (higher = more potent) was -0.918.

Q: With TCCTTGATGACCACCACCGGGT as the sequence, how does the sensor-assay potency score (higher = more potent) read?
A: Its sensor-assay potency score (higher = more potent) is -1.07.

Q: How did the sensor-assay potency score (higher = more potent) turn out when TACCAAATCACATCTCTTCTTT was run?
A: Its sensor-assay potency score (higher = more potent) is -0.0966.

Q: How did the sensor-assay potency score (higher = more potent) turn out when ATACAAGTAGAAAACGTCCGGG was run?
A: The sensor-assay potency score (higher = more potent) was 0.117.

Q: How did the sensor-assay potency score (higher = more potent) turn out when TAGATGTGCTGCTTCTCGCGAG was run?
A: The sensor-assay potency score (higher = more potent) was -0.296.

biological target: CHSY1; experiment: as above; details: shRNA

Q: With TTTTGCTGAAAGTCTGCTGTAA as the sequence, how does the sensor-assay potency score (higher = more potent) read?
A: Its sensor-assay potency score (higher = more potent) is -0.0624.

Q: For TTTATCTTTGGGTTCTTTGTGC, which sensor-assay potency score (higher = more potent) is on record?
A: The sensor-assay potency score (higher = more potent) was 0.332.

Q: With TTTCCCACTATAAACAATCTTT as the sequence, how does the sensor-assay potency score (higher = more potent) read?
A: Its sensor-assay potency score (higher = more potent) is -0.597.

Q: Which sensor-assay potency score (higher = more potent) does the source give for TTCTTTGTGCTCACTCTTCGAC here?
A: The sensor-assay potency score (higher = more potent) was -0.347.

Q: TTGCTCGACATCGCTGAAGGAA was tested. Which sensor-assay potency score (higher = more potent) did it give?
A: Its sensor-assay potency score (higher = more potent) is -0.494.

Q: For TTGAAGTCAATGATGCGCCCTC, which sensor-assay potency score (higher = more potent) is on record?
A: The sensor-assay potency score (higher = more potent) was -0.291.

Q: For TAAATCTCACAAACATGTCGAA, which sensor-assay potency score (higher = more potent) is on record?
A: The sensor-assay potency score (higher = more potent) was -0.309.

Q: With TGTATTTGCTCGACATCGCTGA as the sequence, how does the sensor-assay potency score (higher = more potent) read?
A: The sensor-assay potency score (higher = more potent) was 0.246.

Q: With TTGTCTTGGACCATGTTCTGTA as the sequence, how does the sensor-assay potency score (higher = more potent) read?
A: Its sensor-assay potency score (higher = more potent) is 0.134.

Q: Which sensor-assay potency score (higher = more potent) does the source give for TTAACAATCACAACAGAACATT here?
A: Its sensor-assay potency score (higher = more potent) is -1.42.

Q: How did the sensor-assay potency score (higher = more potent) turn out when TTGTGCTCACTCTTCGACCCAG was run?
A: Its sensor-assay potency score (higher = more potent) is -0.424.

Q: How did the sensor-assay potency score (higher = more potent) turn out when TTTTACTGTAACTTGGATCATT was run?
A: The sensor-assay potency score (higher = more potent) was -0.393.
